# Sampled rows, rich in hits. Any-hit rate of the full collection: about 3%.
# SENP8 block-1 = inhibitors of human SENP8 protease; Q96LD8; purified SENP8, Z-RLRGG-aminoluciferin cleavage, luminescence; inhibition, % at 10 µM; 1.2% of 330,000 active; AID 2540; in the data active = inhibition above about 50%
# PPC-1+TRAIL kill = kills PPC-1 cancer cells in the presence of TRAIL; PPC-1 cells + TRAIL, ATPLite viability luminescence; cell killing (% activity), % at 4 µM or 5 µM; 0.41% of 220,000 active; AID 1443;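 active = cell killing above 50% in the first pass at 4 µM, then a duplicate retest at 5 µM averaging 50% or more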;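 also: plate controls were cells with TRAIL plus DMSO for no effect and medium-only wells lacking cells for full effect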
# SENP7 block = inhibitors of human SENP7 protease; 1.5% of 330,000 active; AID 434973; Q9BQF6; recombinant SENP7, Z-RLRGG-aminoluciferin luminescence, 40 min; inhibition, % at 5 µM;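 active = inhibition above about 50% at the single test dose, limit read from the data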;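 also: plate controls were DMSO with enzyme for no effect and no enzyme buffer wells for full effect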
# SENP8 block-2 = blocks human SENP8 cleavage of Nedd8 substrate; recombinant SENP8, Nedd8 substrate fluorescence; inhibition, % at 20 µM; 0.64% of 360,000 active; AID 602440; in the data active = inhibition mostly above about 40%, no sharp cut-off; inactive = mostly below about 27%
# SENP6 inh = inhibitors of human SENP6 protease; Q9GZR1; Recombinant SENP6 catalytic domain, aminoluciferin luminescence; inhibition, % at 10 µM; 1.8% of 330,000 active;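 active = inhibition above about 50% at the single tested dose, limit read from the data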;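 also: plate controls were DMSO wells with enzyme for no effect and DMSO wells lacking enzyme for full effect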
# Target sequence (Q9GZR1 628-1112 limits assumed): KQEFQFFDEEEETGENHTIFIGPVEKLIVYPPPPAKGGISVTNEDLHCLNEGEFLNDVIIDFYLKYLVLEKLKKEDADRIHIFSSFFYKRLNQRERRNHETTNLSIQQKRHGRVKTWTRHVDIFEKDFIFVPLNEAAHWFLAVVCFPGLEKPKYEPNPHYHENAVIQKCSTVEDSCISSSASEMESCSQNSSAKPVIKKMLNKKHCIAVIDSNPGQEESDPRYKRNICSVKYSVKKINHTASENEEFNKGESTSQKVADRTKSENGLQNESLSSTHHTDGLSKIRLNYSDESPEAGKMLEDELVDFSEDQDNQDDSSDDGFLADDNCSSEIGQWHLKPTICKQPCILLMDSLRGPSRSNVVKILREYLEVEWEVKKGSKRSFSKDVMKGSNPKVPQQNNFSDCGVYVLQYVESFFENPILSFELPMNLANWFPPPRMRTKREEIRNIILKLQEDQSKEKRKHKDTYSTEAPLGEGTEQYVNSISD
# C8 TRAIL sens = sensitizes caspase-8 expressing cells to TRAIL | inhibition (viability loss, TRAIL sensitization), % at 10 µM | 1% of 360,000 active | NB7+C8 cells + TRAIL, ATPlite viability luminescence | AID 624354;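 active = compounds causing at least 50% loss of cell viability in the single-dose screen, relative to plate controls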
# The depositor's hits bear a star; / = not tested or not shown.
SMILES,SENP8 block-1,PPC-1+TRAIL kill,SENP7 block,SENP8 block-2,SENP6 inh,C8 TRAIL sens
CCOc1ccc2nc(NC(=O)COC)sc2c1,1,26,28,-9,-26,8
CCCCCCc1cc2cc(C(=O)Nc3ccccc3)c(=O)oc2cc1O,-7,9,6,-279,-6,60*
O=C(CSc1ccsc1[N+](=O)[O-])NCCc1ccc(Cl)cc1,-4,0,-4,2,0,9
Cc1cc(C(=O)Cn2nnc3ccccc3c2=O)c(C)n1Cc1cccs1,-3,44,3,12,-33,58*
Cc1ccc(N(Cc2cc(=O)[nH]c3ccccc23)C(=O)CCl)c(C)c1,2,/,3,1,-4,52*
C/C(=N\NC(=O)c1ccc2c(c1)OCO2)c1ccco1,8,37,38,-2,-19,52*
CCc1ccc(C2=NNC(=Nc3cccc(S(=O)(=O)N(C)C)c3)SC2)cc1,-9,2,6,-27,-6,71*
CCOc1ccc(NC(=O)CN(C)C(=O)c2ccccc2-n2cnnn2)cc1OCC,-10,/,14,8,-12,10
CCOc1cc(Cl)c(CNCCCN2CCOCC2)cc1OC,-11,/,12,8,4,1
C=CC(=O)Nc1cccc(Nc2nc(N[C@H]3CC[C@H](N(C)C)CC3)nc3c2ncn3C(C)C)c1,/,/,/,6,/,83*
Cc1noc(/C=C/N(C)C)c1S(=O)(=O)N(C)Cc1ccc(F)cc1,16,/,-1,15,5,-6
CNc1nc(N/N=C/c2cc([N+](=O)[O-])ccc2F)nc(Nc2ccccc2)n1,/,/,/,8,/,58*
Cc1cc(C)cc(NC(=O)N2CCN(S(C)(=O)=O)CC2)c1,-5,13,-12,5,11,1
Cc1ccc(C(=O)OCN2C(=O)c3ccccc3C2=O)o1,-11,/,-7,14,-8,10
CCOc1ccc2[nH]c(=O)c(CN(CCN3CCCC3)C(=S)Nc3ccccc3OC)cc2c1,-5,20,4,-344,-10,-4
O=C(O)CC12CC3CC(C1)CC(n1ncc(N4CCC5(CC4)OCCO5)c(Cl)c1=O)(C3)C2,-5,9,14,12,-7,8
CCOCc1nc(N)nc(N)c1-c1cccc(Cl)c1,/,/,/,21,/,56*
COCCNC(=O)Cn1nc(-c2ccc(C)cc2)c2ccccc2c1=O,11,/,6,7,17,5
CC(=O)N1CCCC(c2cc(C(=O)Nc3ccccc3)no2)C1 (configuration not stated),/,/,/,10,/,43
Cn1c(=O)c2c(SCC(=O)Nc3ccccc3F)nc(-c3ccccc3F)nc2n(C)c1=O,-6,/,13,-34,-17,10
Cc1cc2nc(-c3ccc(=O)[nH]c3)n(Cc3ccccc3)c2cc1C,2,/,1,-164,17,1
Nc1nc(-c2cccnc2)nc2sc3c(c12)CCCC3,-15,49,-6,-371,-33,60*
CC(C)CNc1ncnc2c1ncn2[C@H]1CN(Cc2ccc3c(c2)OCO3)C[C@@H](CO)O1,/,/,/,32,/,-6
COc1ccc(/C=N/Nc2cc(C)nc3ccc(Br)cc23)cc1,-13,/,-8,-293,-29,49*
COc1ccc(NC(=O)CN2C(=O)NC(c3ccccc3)(c3ccccc3)C2=O)cc1OC,-1,/,-2,12,-14,11
SMILES,SENP8 block-1,PPC-1+TRAIL kill,SENP7 block,SENP8 block-2,SENP6 inh,C8 TRAIL sens
CC(=O)Nc1cc2ccccc2oc1=O,-11,-4,-2,-62,-24,-5
COc1ccccc1NC(=O)Nc1ccc2c(c1)nnn2C,-5,40,5,20,-4,54*
O=C(O)COc1ccccc1/C=N/NC(=O)c1cccc(S(=O)(=O)N2CCOCC2)c1,-10,27,-3,-9,15,-3
COc1ccc(C(=O)Nn2c(SCc3ccc([N+](=O)[O-])cc3)nc3ccccc3c2=O)cc1,1,5,3,19,-5,26
CCCn1c(C)cc(C(=O)COC(=O)c2cc(=O)[nH]c3ccccc23)c1C,/,/,/,-233,/,57*
CC(=O)Nc1sc(C)c(C)c1C(=O)OCC(=O)N(CC(C)C)c1c(N)n(Cc2ccccc2)c(=O)[nH]c1=O,9,/,-3,-44,4,95*
Oc1ccc(/C=N/N2CCOCC2)c(O)c1O,-2,12,-8,63*,14,6
CCCCCCc1cc2cc(S(=O)(=O)c3ccc(F)c(Cl)c3)c(=O)oc2cc1O,5,7,5,-277,10,52*
CCOc1ccc(C2CC(c3cccc(Cl)c3)n3nc(N)nc3N2)cc1 (configuration not stated),-4,24,-1,-413,-11,-4
Cc1ccc(OCC(=O)O)c(-n2nc3ccccc3n2)c1,-14,-2,-5,-365,-29,13
CC(C)c1cn(CC[C@@H]2CC[C@@H](NC(=O)C3CCCCC3)[C@@H](CO)O2)nn1,/,/,/,18,/,-11
C=CCn1c(C)cc(C2=NNC(=NC(C)(C)C)SC2)c1C,51*,49,9,-4,83*,70*
N=NC(=O)c1ccccc1Nc1c(O)[nH]c2ccccc12,/,/,/,2,/,91*
C[C@@H]1CC2=C(C(=O)OC(C)(C)O2)[C@H](c2ccc(Cl)cc2)O1,/,/,/,10,/,-9
CCn1c(SCC(=O)O)nnc1-c1ccccc1,-2,18,-10,24,2,15
C[C@@H]1CN([C@H](C)CO)C(=O)c2cc(NS(=O)(=O)c3cn(C)cn3)ccc2O[C@H]1CN(C)C(=O)Nc1ccccc1,14,/,-1,13,22,-8
C=CCNc1ncnc2c1ncn2[C@H]1CN(Cc2cc(OC)c(OC)c(OC)c2)C[C@@H](CO)O1,/,/,/,11,/,-17
COc1ccc(N2CCN(CCNC(=O)Nc3ccc(C)cc3Cl)CC2)cc1,10,/,5,17,-22,4
C(=Nc1cccc2c(N=Cc3ccco3)cccc12)c1ccco1,72*,-9,30,-396,86*,-3
O=C(COC(=O)C1CC1)Nc1ccc(N=Nc2ccccc2)cc1,-28,-9,-2,43*,-13,35
Cc1ccc(/C=C/C(=O)Nc2ccccc2C(N)=O)cc1,/,84*,/,0,/,84*
C=Cc1ccc(Cn2c(C)c(C(=O)NCc3ccc(Cl)c(Cl)c3)sc2=O)cc1,/,/,/,7,/,54*
C/C(=N\Nc1nc2ccccc2[nH]1)c1ccccn1,32,/,-1,-4,59*,58*
C=CCn1c(N)c(C(=O)OC(C)(C)C)c2nc3ccccc3nc21,8,-4,2,-473,28,-5
CCS(=O)(=O)c1ccc2oc(Nc3ccccc3Br)nc2c1,87*,20,95*,1,92*,21
CC1=C(C(=O)N(C)C)CC(CC(=O)NCCN2CCOCC2)C(=O)N1CCCN1CCCC1=O (configuration not stated),/,/,/,23,/,55*
COc1cccc(N2CCN(c3nc(-c4ccccc4C)cc(=O)[nH]3)CC2)c1,2,/,2,10,5,6
